The values below come from PubChem BioAssay (NCATS).

Experiment [1] is described as follows: Natriuretic polypeptide receptor (hNpr1) antagonism - Pilot counterscreen GloSensor control cell line (AID 1347045). Further: series mostly up to about 38 µM; on the % scale 0 is the no-effect control and ±100 the full control effect. The procedure, abridged:
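The SNP-driven cGMP luminescence signal (50 uM, 20 min, room temperature) was measured in GloSensor HEK293 control cells. Compounds were tested as a LOPAC titration series and preincubated for 30-50 min.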

The target of experiment [2] is Atrial natriuretic peptide receptor 1 (Homo sapiens) (UniProt P16066). Kind of experiment: Natriuretic polypeptide receptor (hNpr1) antagonism - Pilot screen (AID 1347049).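 Further: HEK293 cells with hNpr1 and GloSensor cGMP luciferase stimulated by 0.1 nM hNppA; agonist-evoked cGMP luminescence read 20 min after hNppA addition; series mostly up to about 58 µM; on the % scale 0 is the no-effect control and ±100 the full control effect.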 Summed up:
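Receptor antagonism read as cGMP-dependent luminescence in hNpr1/pGS-40F HEK293 cells: pre-read after 30 min compound exposure, post-read 20 min after hNppA agonist at 0.1 nM final, all at room temperature, protected from light; A-71915 titration as control.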

The target in experiment [3] is Atrial natriuretic peptide receptor 2 (Homo sapiens) (UniProt P20594). In words: Natriuretic polypeptide receptor (hNpr2) antagonism - Pilot subtype selectivity assay (AID 1347050). Further: on the % scale 0 is the no-effect control and ±100 the full control effect. The procedure, abridged:
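Antagonist mode: compounds (LOPAC1280, seven 1:5 dilutions) added 30 min before 1 nM hNppC stimulation of hNpr2-HEK293 cGMP-sensor cells; luminescence read before and 20 min after agonist at ambient temperature.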

Experiment [4] is described as follows: NS1 protein of Zika virus - qHTS assay to identify small molecule inhibitors in human HEK 293 cells (AID 1347053; active means well fitted curve in the direction sought with a large enough effect; an effect the other way counts as inactive or inconclusive;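 further: series mostly up to about 46 µM; plate controls were infected untreated cells for no effect and uninfected cells for full effect; nearly all actives have a fitted effect of over 55% in size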). The procedure, abridged:
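Read-out is a two-antibody TR-FRET for ZIKV NS1, normalized between uninfected cells and infected cells. Compound added 1 h before MR766 infection at MOI 0.5; human HEK 293 cells incubated 24 h, 37 C.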

Experiment [5] has as its target T1, Tyrosine-protein phosphatase non-receptor type substrate 1 (Homo sapiens) + Leukocyte surface antigen CD47 (Homo sapiens) (UniProt P78324+Q08722). In words: CD47-SIRPalpha protein protein interaction - LANCE assay qHTS validation (AID 1347057; active means well fitted curve in the direction sought with a large enough effect in the signal ratio, with a control signal flat, not every such curve was filed as active; the % refers to the signal ratio; further: series mostly up to about 38 µM; 0% is about no effect). The procedure, abridged: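 Inhibition of soluble CD47/SIRPalpha ectodomain association by titrated compounds, measured as 665/615 nm time-resolved FRET ratio after sequential 30 min room-temperature incubations.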

Experiment [6] deals with T1, Tyrosine-protein phosphatase non-receptor type substrate 1 (Homo sapiens) + Leukocyte surface antigen CD47 (Homo sapiens). Kind of experiment: CD47-SIRPalpha protein protein interaction - HTRF assay qHTS validation (AID 1347058; active means well fitted curve in the direction sought with a large enough effect in the signal ratio, not every such curve was filed as active; the % refers to the signal ratio; further: series mostly up to about 38 µM; 0% is about no effect). The procedure, abridged:
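Soluble extracellular domains (6His-CD47, Avi-tag-biotinylated SIRPalpha) in PBS pH 7.4 with 0.05% IGEPAL CA-630. Compounds were preincubated 30 min at RT with CD47 and anti-His-Eu, then SIRPalpha and SAV-XL665 were added. TR-FRET 665/615 ratio.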

Experiment [7] has the same target. In words: CD47-SIRPalpha protein protein interaction - Alpha assay qHTS validation (AID 1347059; active means well fitted curve in the direction sought with a large enough effect; an effect the other way counts as inactive or inconclusive;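 further: bead proximity luminescence from CD47 binding SIRPalpha after compound preincubation with SIRPalpha; on the % scale 0 is the no-effect control and ±100 the full control effect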). The procedure, abridged:
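AlphaScreen signal between CD47-His (12.5 nM) and biotin-SIRPalpha (25 nM) soluble extracellular domains, bead-captured via Ni-NTA and streptavidin. Compounds, in 7-point titrations, met SIRPalpha 30 min before CD47; PBS pH 7.4 with 0.05% IGEPAL.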

The nature of experiment [8]: P-glycoprotein substrates identified in KB-8-5-11 adenocarcinoma cell line, qHTS therapeutic library screen (AID 1346987; active means well fitted curve in the direction sought with a large enough effect; an effect the other way counts as inactive or inconclusive; further: nearly all actives have a fitted effect of over 65% in size; further: potency means the concentration at half of the fitted maximal effect). Summed up:
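Human cervical adenocarcinoma KB-8-5-11 cells, selected in colchicine to over-express P-gp and assayed without it, were exposed for 72 h to titrated compounds. An ATP-based luminescent viability signal gave AC50.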

Results filed as inconclusive are left out. A number with no mark means an inactive call. Activity calls are given as the source filed them. Unless noted, the call rests on the fitted dose curve.

Sequence of Atrial natriuretic peptide receptor 1 (Homo sapiens) (P16066 whole entry, looked up): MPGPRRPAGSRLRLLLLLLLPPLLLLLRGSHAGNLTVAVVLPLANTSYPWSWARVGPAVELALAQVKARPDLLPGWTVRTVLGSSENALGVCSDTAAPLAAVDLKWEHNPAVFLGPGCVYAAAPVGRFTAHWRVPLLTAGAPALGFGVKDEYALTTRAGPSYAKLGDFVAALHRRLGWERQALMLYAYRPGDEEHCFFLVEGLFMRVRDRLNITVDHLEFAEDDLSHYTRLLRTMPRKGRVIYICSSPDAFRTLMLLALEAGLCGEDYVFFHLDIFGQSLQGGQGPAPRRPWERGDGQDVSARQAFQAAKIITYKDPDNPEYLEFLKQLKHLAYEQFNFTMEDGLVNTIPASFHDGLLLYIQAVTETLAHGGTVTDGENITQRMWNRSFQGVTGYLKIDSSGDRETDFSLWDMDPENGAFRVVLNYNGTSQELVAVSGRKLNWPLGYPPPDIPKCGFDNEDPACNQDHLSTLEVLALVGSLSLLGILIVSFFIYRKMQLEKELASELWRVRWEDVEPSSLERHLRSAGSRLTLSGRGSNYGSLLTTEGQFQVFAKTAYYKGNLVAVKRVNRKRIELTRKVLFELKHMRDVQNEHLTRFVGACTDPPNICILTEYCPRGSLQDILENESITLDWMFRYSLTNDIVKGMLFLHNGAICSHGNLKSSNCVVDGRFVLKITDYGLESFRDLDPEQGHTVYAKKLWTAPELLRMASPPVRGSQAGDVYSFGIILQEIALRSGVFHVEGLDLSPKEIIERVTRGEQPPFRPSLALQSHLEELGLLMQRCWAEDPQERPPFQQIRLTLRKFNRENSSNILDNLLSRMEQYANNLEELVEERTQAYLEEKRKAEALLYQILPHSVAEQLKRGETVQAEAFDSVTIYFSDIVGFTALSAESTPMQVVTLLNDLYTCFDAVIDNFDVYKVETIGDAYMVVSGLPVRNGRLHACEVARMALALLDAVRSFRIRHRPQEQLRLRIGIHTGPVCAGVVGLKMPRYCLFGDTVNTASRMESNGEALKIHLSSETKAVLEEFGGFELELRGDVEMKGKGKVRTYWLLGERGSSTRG
T1 sequence (P78324 whole entry, looked up, the tested form may be a part): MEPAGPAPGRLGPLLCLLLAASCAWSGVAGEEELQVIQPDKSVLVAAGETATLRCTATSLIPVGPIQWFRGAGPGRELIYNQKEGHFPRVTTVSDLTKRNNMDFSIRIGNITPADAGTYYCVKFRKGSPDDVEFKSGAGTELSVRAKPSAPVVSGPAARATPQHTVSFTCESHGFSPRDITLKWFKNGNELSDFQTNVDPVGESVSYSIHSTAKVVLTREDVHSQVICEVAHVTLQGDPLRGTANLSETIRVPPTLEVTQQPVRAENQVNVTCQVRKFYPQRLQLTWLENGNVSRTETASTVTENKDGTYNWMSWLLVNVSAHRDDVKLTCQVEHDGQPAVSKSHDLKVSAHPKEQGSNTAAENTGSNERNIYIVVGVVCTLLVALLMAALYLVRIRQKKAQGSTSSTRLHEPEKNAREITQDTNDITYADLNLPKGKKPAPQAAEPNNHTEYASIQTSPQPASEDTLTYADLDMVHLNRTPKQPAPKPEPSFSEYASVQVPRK
T1 sequence (Q08722 whole entry, looked up, the tested form may be a part): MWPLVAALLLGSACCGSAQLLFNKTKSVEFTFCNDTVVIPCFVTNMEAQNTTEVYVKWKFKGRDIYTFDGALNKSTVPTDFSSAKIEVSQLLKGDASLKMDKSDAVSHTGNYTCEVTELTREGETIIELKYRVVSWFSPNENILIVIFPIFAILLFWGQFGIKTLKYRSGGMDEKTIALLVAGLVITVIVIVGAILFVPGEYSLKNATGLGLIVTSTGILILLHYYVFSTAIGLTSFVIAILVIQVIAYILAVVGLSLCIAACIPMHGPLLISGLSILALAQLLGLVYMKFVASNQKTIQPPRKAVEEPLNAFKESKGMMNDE
Sequence of Atrial natriuretic peptide receptor 2 (Homo sapiens) (P20594 whole entry, looked up): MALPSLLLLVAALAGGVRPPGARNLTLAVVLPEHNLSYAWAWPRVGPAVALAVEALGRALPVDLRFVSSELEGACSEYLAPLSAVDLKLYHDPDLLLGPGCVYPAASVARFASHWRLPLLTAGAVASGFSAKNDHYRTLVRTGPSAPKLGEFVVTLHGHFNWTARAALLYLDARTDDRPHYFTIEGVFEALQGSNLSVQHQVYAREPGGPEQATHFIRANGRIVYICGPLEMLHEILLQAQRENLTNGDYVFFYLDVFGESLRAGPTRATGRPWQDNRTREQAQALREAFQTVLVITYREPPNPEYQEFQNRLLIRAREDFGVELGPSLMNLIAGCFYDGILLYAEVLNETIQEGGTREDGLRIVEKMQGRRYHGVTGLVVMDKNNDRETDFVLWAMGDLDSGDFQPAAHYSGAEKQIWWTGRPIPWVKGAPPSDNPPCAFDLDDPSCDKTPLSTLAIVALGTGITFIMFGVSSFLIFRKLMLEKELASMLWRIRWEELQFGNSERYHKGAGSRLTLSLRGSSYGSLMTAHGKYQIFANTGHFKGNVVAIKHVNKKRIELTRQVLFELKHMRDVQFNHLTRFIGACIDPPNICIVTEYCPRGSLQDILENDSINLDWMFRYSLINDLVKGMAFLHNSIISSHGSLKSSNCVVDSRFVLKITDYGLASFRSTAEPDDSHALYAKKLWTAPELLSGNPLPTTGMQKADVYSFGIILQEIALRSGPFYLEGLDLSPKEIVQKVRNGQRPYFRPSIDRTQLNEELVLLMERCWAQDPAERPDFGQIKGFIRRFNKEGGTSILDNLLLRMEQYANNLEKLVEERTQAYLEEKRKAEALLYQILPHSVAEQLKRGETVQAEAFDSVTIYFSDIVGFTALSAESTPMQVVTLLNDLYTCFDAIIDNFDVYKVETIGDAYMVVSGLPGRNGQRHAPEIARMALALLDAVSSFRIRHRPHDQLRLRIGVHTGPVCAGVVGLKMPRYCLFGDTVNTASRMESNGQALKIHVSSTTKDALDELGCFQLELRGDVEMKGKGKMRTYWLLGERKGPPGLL

With `CC(N)Cc1c[nH]c2ccc(O)cc12` (configuration not stated), the Potency result in experiment [1], in experiment [2], in experiment [3], in experiment [5] and in experiment [7] was “inactive” in each case. Further, the compound was called inactive in experiment [4] and in experiment [6].
With `NC(=O)c1cc(N2CC2)c([N+](=O)[O-])cc1[N+](=O)[O-]`, the Potency result in experiment [1], in experiment [2], in experiment [3] and in experiment [5] was “inactive” each time. For the same compound, in experiment [4], the compound was classed as inactive.
For `C[C@@](O)(COc1ccc(C#N)cc1)C(=O)Nc1ccc(C#N)c(C(F)(F)F)c1`, the Potency result in experiment [8] is “inactive”.
Turning to `NC(Cc1ccc(N(CCCl)CCCl)cc1)C(=O)O` (configuration not stated), the Potency result in experiment [1], in experiment [2] and in experiment [3] was “inactive” each time.
For `COc1ccc2c(c1O)-c1cccc3c1[C@@H](C2)N(C)CC3`, the Potency entry in experiment [1], in experiment [2] and in experiment [3] was “inactive” in each case. In addition, the compound was called inactive in experiment [4].
For `NC(N)=NOCC[C@H](N)C(=O)O`, the Potency result in experiment [1], in experiment [2] and in experiment [3] was “inactive” in each case.
As for `COc1ccc2c(c1)[C@@]13CCCC[C@H]1[C@@H](C2)NCC3`, the Potency entry in experiment [1], in experiment [2] and in experiment [3] was “inactive” each time.
As for `COc1ccc2[nH]c3c(c2c1)CCNC3`, the Potency result in experiment [1], in experiment [2], in experiment [3] and in experiment [5] was “inactive” in each case. Further, the call in experiment [4] was inactive.
For the compound `C/C=C(\C)C(=O)OC1C(C)OC(OC2C(C)OC(OC3CCC4(C)C(=CCC5C4CCC4(C)C(C(C)OC6OC(COC7OC(CO)C(O)C(O)C7O)C(O)C(O)C6O)CCC54O)C3)CC2OC)C(O)C1OC` (configuration not stated), the activity change, negative = cytotoxicity in experiment [8] is 7.92% [at 9.29 µM].
Turning to `COc1ccc2c(c1)c(CCN1CCOCC1)c(C)n2C(=O)c1cccc(Cl)c1Cl`, the Potency result in experiment [1], in experiment [2] and in experiment [3] was “inactive” throughout.
Take `C[C@H](Cc1ccc2c(c1)OC(C(=O)O)(C(=O)O)O2)NC[C@H](O)c1cccc(Cl)c1`: the Potency entry in experiment [1], in experiment [2], in experiment [3], in experiment [5] and in experiment [7] was “inactive” in each case. Further, the result in experiment [4] and in experiment [6] was inactive.
For the compound `N#C[C@@H](O[C@@H]1O[C@H](CO[C@@H]2O[C@H](CO)[C@@H](O)[C@H](O)[C@H]2O)[C@@H](O)[C@H](O)[C@H]1O)c1ccccc1`, the Potency result in experiment [8] was “inactive”.
For the compound `COC1CC(OC2CCC3(C=O)C(CCC4C3CCC3(C)C(C5=CC(=O)OC5)CCC43O)C2)OC(C)C1OC1OC(CO)C(O)C(O)C1O` (configuration not stated), the Potency in experiment [8] was 0.172 µM (active).
Regarding `FC(F)OC(F)(F)C(F)Cl` (configuration not stated), the Potency result in experiment [8] is “inactive”.
With `CCCN(CCC)CCc1c[nH]c2ccc(C(N)=O)cc12`, the Potency result in experiment [1], in experiment [2] and in experiment [3] was “inactive” each time.
In the case of `C[C@@H]1[C@@H]2Cc3ccc(O)cc3[C@@]1(C)CCN2CC1CC1`, the Potency result in experiment [8], in experiment [1], in experiment [2] and in experiment [3] was “inactive” in each case.
Consider `N[C@@H](Cn1ccc(=O)[nH]c1=O)C(=O)O`, for which the Potency result in experiment [1], in experiment [2] and in experiment [3] was “inactive” each time.
With `C=CCN1CC[C@]23c4c5ccc(O)c4O[C@H]2/C(=N/NC(=O)c2ccccc2)CC[C@@]3(O)[C@H]1C5`, the Potency result in experiment [1], in experiment [2] and in experiment [3] was “inactive” throughout.
On to `O=C(CCl)c1ccc(Oc2ccc(C(=O)CCl)cc2)cc1`, for which, in experiment [8], the Potency result was “inactive”.
For the compound `CCCn1c(C)c(C(=O)c2ccc3ccccc3c2)c2ccccc21`, the Potency entry in experiment [1], in experiment [2] and in experiment [3] was “inactive” each time.
Consider `C=CCN=C=S`, for which the Potency entry in experiment [8] was “inactive”.
On to `CCN(CCCl)Cc1ccccc1Br`, for which the Potency result in experiment [1], in experiment [2] and in experiment [3] was “inactive” throughout.
With `COC(=O)N1CCN(C(=O)Cc2ccc(Cl)c(Cl)c2)[C@@H](CN2CCCC2)C1`, in experiment [8], the Potency result is “inactive”.
In the case of `CC(=O)O[C@H]1C[C@@H](OC(C)=O)C(C)(C)C2C[C@@H](O)[C@]3(C)C(CC[C@@]4(C)[C@H](C5=CC(=O)OC5O)C[C@H]5O[C@]543)[C@]21C` (some centres not stated), the Potency entry in experiment [8] is “inactive”.
Take `CC(=O)NBr`: the Potency entry in experiment [1], in experiment [2], in experiment [3], in experiment [5] and in experiment [7] was “inactive” throughout. In addition, the compound was called inactive in experiment [4] and in experiment [6].
Regarding `C[C@@H]1O[C@H](C[N+](C)(C)C)CS1`, the Potency entry in experiment [1], in experiment [2] and in experiment [3] was “inactive” throughout.
`CCCSP(=O)(OCC)SCCC`: the Potency entry in experiment [8] is “inactive”. The call in experiment [4] was inactive.
As to `CN1CCC[C@@H]1Cc1c[nH]c2ccc(Nc3ncccc3[N+](=O)[O-])cc12`, the Potency result in experiment [8] was “inactive”. Besides, in experiment [4], the outcome was inactive.
`C[Se]C[C@H](N)C(=O)O`: the Potency entry in experiment [1], in experiment [2] and in experiment [3] was “inactive” throughout.
Take `C=CCN1CC[C@]23c4c5ccc(O)c4O[C@@H]2/C(=N/N=C2\CC[C@@]4(O)C6Cc7ccc(O)c8c7[C@@]4(CCN6CC=C)[C@@H]2O8)CC[C@@]3(O)C1C5`: the Potency entry in experiment [1] and in experiment [2] was “inactive” throughout.
As for `CC(C)(O)[C@H]1O[C@H]2CC[C@@]3(C)[C@@](O)(CC[C@H]4Cc5c([nH]c6ccccc56)[C@@]43C)C2=CC1=O`, the Potency entry in experiment [8] was “inactive”.
Take `CC(C)(O)[C@@H]1C2OC(=O)[C@@H]1[C@]1(O)C[C@H]3O[C@]34C(=O)O[C@H]2[C@]14C` (tested in a mixture with another compound): the Potency entry in experiment [1], in experiment [2], in experiment [3], in experiment [5] and in experiment [7] was “inactive” throughout. The compound was classed as inactive in experiment [4] and in experiment [6].
For `c1ccc2cc(CC3=NCCN3)ccc2c1`, the Potency entry in experiment [1], in experiment [2], in experiment [3], in experiment [5] and in experiment [7] was “inactive” each time. In addition, the compound was classed as inactive in experiment [4] and in experiment [6].
On to `NC(=O)c1ccc(OCC(O)CN2CC=C(c3ccc(F)cc3)CC2)cc1` (configuration not stated), for which the Potency result in experiment [1], in experiment [2], in experiment [3], in experiment [5] and in experiment [7] was “inactive” each time. The result in experiment [4] and in experiment [6] was inactive.
In the case of `COc1ccc2[nH]cc(CCN)c2c1`, the Potency entry in experiment [1], in experiment [2], in experiment [3], in experiment [5] and in experiment [7] was “inactive” each time. The call in experiment [4] and in experiment [6] was inactive.
On to `CCOC(=O)c1ncn2c1[C@@H]1CCCN1C(=O)c1cc(OC)ccc1-2`, for which the Potency entry in experiment [1], in experiment [2], in experiment [3], in experiment [5] and in experiment [7] was “inactive” each time. Moreover, the compound was called inactive in experiment [4] and in experiment [6].
On to `OCc1cnc[nH]1`, for which the Potency result in experiment [1], in experiment [2], in experiment [3], in experiment [5] and in experiment [7] was “inactive” throughout. The result in experiment [4] and in experiment [6] was inactive.
As to `CCN1C[C@@]2(COC)C3[C@@H](OC)C4[C@@H]1C3([C@@H]1C[C@]3(O)[C@H](OC(=O)c5ccccc5)[C@@H]1[C@]4(OC(C)=O)[C@@H](O)[C@@H]3OC)[C@H](OC)C[C@H]2O`, the Potency entry in experiment [1], in experiment [2], in experiment [3], in experiment [5] and in experiment [7] was “inactive” throughout. Also, the compound was classed as inactive in experiment [4] and in experiment [6].
On to `CC(C)NP(=O)(NC(C)C)OP(=O)(NC(C)C)NC(C)C`, for which the Potency entry in experiment [1], in experiment [2], in experiment [3], in experiment [5] and in experiment [7] was “inactive” each time. For the same compound, the result in experiment [4] and in experiment [6] was inactive.
For the compound `OC1CCCCC1N1CCC(c2ccccc2)CC1` (configuration not stated), the Potency entry in experiment [1], in experiment [2], in experiment [3], in experiment [5] and in experiment [7] was “inactive” each time. For the same compound, the outcome in experiment [4] and in experiment [6] was inactive.
`CCNC(=O)[C@H]1O[C@@H](n2cnc3c(N)ncnc32)[C@H](O)[C@@H]1O`: the Potency result in experiment [1], in experiment [2], in experiment [3], in experiment [5] and in experiment [7] was “inactive” throughout. In addition, the call in experiment [4] and in experiment [6] was inactive.
On to `NCC(O)c1cc(O)c(O)cc1F` (configuration not stated), for which the Potency entry in experiment [1], in experiment [2], in experiment [3], in experiment [5] and in experiment [7] was “inactive” throughout. For the same compound, the compound was classed as inactive in experiment [4] and in experiment [6].
Regarding `NCCc1ccc(S(=O)(=O)F)cc1`, the Potency entry in experiment [1], in experiment [2], in experiment [3], in experiment [5] and in experiment [7] was “inactive” throughout. The compound was called inactive in experiment [4] and in experiment [6].
